In the supplement of paper PMC6897291:

Tested on: RIVA
Test: growth inhibition by drug plus 177Lu-lilotomab satetraxetan (1 - RLU/untreated control) (fraction); higher = stronger inhibition
Settings: 100 nM; time (day): 6; 177Lu-lilotomab satetraxetan 0.5 ug/ml
Method in brief: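 Growth inhibition was calculated from RealTime-Glo RLU against untreated no-drug wells. Values equal 1 − RLU/mean of 48 untreated no-drug wells per plate, read daily from day 3 after 1 h at 37°C. RIVA and U-2932 cells, with or without 18 h pretreatment by a radiolabelled anti-CD37 antibody conjugate (~600 MBq/mg; 0.5 µg/ml RIVA, 1 µg/ml U-2932), were washed and plated at 3,000 cells/well on compound-printed plates at 10/100 nM (RIVA) or 10/1,000 nM (U-2932).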

Compound | growth inhibition by drug plus 177Lu-lilotomab satetraxetan
CNCc1ccc(-c2[nH]c3cc(F)cc4c3c2CCNC4=O)cc1 | 0.57
O=C(O)c1ccc(-c2c[nH]c3ncc(-c4ccccc4)cc23)cc1C1CCCC1 | 0.51
CC(=O)c1c(C)c2cnc(Nc3ccc(N4CCNCC4)cn3)nc2n(C2CCCC2)c1=O | 0.392
CCN(CC)CCCCNc1ncc2cc(-c3cc(OC)cc(OC)c3)c(NC(=O)NC(C)(C)C)nc2n1 | 0.439
CCC(C)(C)C(=O)O[C@H]1C[C@@H](C)C=C2C=C[C@H](C)[C@H](CC[C@@H]3C[C@@H](O)CC(=O)O3)[C@H]21 [Simvastatin (Zocor)] | 0.48
CC[C@H](Nc1ncnc2[nH]cnc12)c1nc2cccc(F)c2c(=O)n1-c1ccccc1 | 0.546
CC(C=CC(=O)NO)=CC(C)C(=O)c1ccc(N(C)C)cc1 (stereo not drawn) [Trichostatin A (TSA)] | 0.763
COc1ccc2c3n(c(=NC(=O)c4cccnc4)nc2c1OC)CCN3 | 0.551
NC(=O)c1ccc(-c2nc(-c3ccccn3)c(-c3ccc4c(c3)OCO4)[nH]2)cc1 | 0.52
CNC(=O)c1cc(Oc2ccc(NC(=O)Nc3ccc(Cl)c(C(F)(F)F)c3)c(F)c2)ccn1 [Regorafenib (BAY 73-4506)] | 0.644
Cc1cnc(Nc2ccc(OCCN3CCCC3)cc2)nc1Nc1cccc(S(=O)(=O)NC(C)(C)C)c1 | 0.307
CCOc1ccc(Nc2nc(-c3c(C)nc4ccccn34)cs2)cc1 | 0.973
CC(C)C[C@H](NC(=O)[C@H](Cc1ccccc1)NC(=O)c1cnccn1)B(O)O [Bortezomib (Velcade)] | 0.99
